Reference: PubChem BioAssay
Calls of active or inactive are those of the source.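 The calls were made as follows, unless noted: active = visually confirmed hit in the image check and inhibition above 20%; inconclusive = visually confirmed hit but inhibition not above 20%; inactive = no visual hit in the image check.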

Test: reduction of polyQ htt aggregates in cells – imaging, exon1htt(103Q)mCFP cells, high-content imaging, primary screen (AID 483;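 active = visual image review flags a hit and inhibition of aggregation exceeds 20%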;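 also: compound exposure lasted 3 days before fixation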;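 as to nuclei count: percent of the per-plate median nuclei count of sample wells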)
Settings: exon1htt(103Q)mCFP cell line, aggregate imaging, at 2 µM; inhibition of aggregation: stronger effect = higher value; nuclei count: measured here: cell count, toxicity
For `COc1ccc(OC)c(NC(=O)CSc2nnc(-c3ccco3)n2-c2ccccc2)c1`, the inhibition of aggregation was 9.3% (inactive) and the nuclei count was 104%. In the case of `C#CCSc1nc(-c2cccs2)ccc1C#N`, the inhibition of aggregation is reported as -15% (inactive) and the nuclei count is reported as 92.8%. In the case of `O=C1c2oc3ccccc3c(=O)c2C(c2cccnc2)N1Cc1ccco1` (stereo not given), the nuclei count is reported as 110% and the inhibition of aggregation is reported as -2.7% (inactive). In the case of `Cc1ccc(C(=O)Nc2c(C(=O)N3CCOCC3)cnn2-c2ccccc2)cc1`, the inhibition of aggregation is reported as -0.9% (inactive) and the nuclei count is reported as 102%. For `C#CCOC(=O)C1C2C=CC(C2)C1C(=O)O` (stereo not given), the nuclei count was 87.7% and the inhibition of aggregation was 7.3% (inactive). For `O=C(NC1CCCCCCC1)C1CCN(c2nc3ccccc3o2)CC1`, the nuclei count was 94.8% and the inhibition of aggregation was 9.4% (inactive). For `COC(=O)c1[nH]c2ccc(C)cc2c1NC(=O)CN1CCC(C)CC1`, the nuclei count was 103% and the inhibition of aggregation was 15.7% (inactive). With `Cc1cc(C)nc(SCc2nnc(SCC(=O)Nc3ncc(C)s3)n2Cc2ccco2)n1` the nuclei count was 98.6% and the inhibition of aggregation was 7.1% (inactive). In the case of `O=C(c1ccc(S(=O)(=O)N2CCC(c3nc4ccccc4s3)CC2)cc1)N1CCOCC1`, the inhibition of aggregation is reported as -25% (inactive) and the nuclei count is reported as 109%. In the case of `CCCCCc1nnc(NC(=O)Cc2cccs2)s1`, the inhibition of aggregation is reported as -1.3% (inactive) and the nuclei count is reported as 93.5%. With `COc1ccc(N=C2C(=O)Nc3ccccc32)cc1` the inhibition of aggregation was -5% (inactive) and the nuclei count was 100%. With `O=C(O)CCc1ccc(-c2ccc(F)cc2)n1CCC(=O)O` the nuclei count was 118% and the inhibition of aggregation was -12.9% (inactive). For `COC(=O)c1ccccc1NC(=O)c1cnc2sccn2c1=O`, the nuclei count was 77.5% and the inhibition of aggregation was 14% (inactive). For `COc1ccc(Cl)c(NC(=O)NCCN2CCN(c3ccccc3)CC2)c1`, the inhibition of aggregation was 1% (inactive) and the nuclei count was 99.5%. In the case of `COc1cccc(NC(=O)N(CCCN2CCOCC2)C(C)c2cc3cccc(OC)c3o2)c1` (stereo not given), the inhibition of aggregation is reported as -3.4% (inactive) and the nuclei count is reported as 106%. In the case of `CC(C)(C)NC(=O)CN(Cc1cccs1)C(=O)c1csnn1`, the nuclei count is reported as 85% and the inhibition of aggregation is reported as 34.6% (active). With `O=C(CSc1nnc(-c2ccccn2)n1Cc1ccccc1)N1CCCC1` the inhibition of aggregation was 7.9% (inactive) and the nuclei count was 112%. In the case of `Cc1[nH]nc(-c2ccc(O)c(C)c2O)c1-c1cnn(-c2ccccc2)c1`, the nuclei count is reported as 111% and the inhibition of aggregation is reported as 10.3% (inactive). In the case of `O=C(CN1CCSCC1)N1CCc2[nH]c3ccc(Br)cc3c2C1`, the inhibition of aggregation is reported as 21.5% (inactive) and the nuclei count is reported as 99.4%. In the case of `COc1ccccc1C1N(c2ccc(F)cc2)C(=O)C2CCCN21` (stereo not given), the nuclei count is reported as 84.3% and the inhibition of aggregation is reported as 7.1% (inactive). In the case of `Cc1cc(N2C(=O)CC(N3CCN(c4ccc(C(=O)c5cccs5)cc4)CC3)C2=O)no1` (stereo not given), the nuclei count is reported as 112% and the inhibition of aggregation is reported as -3% (inactive). In the case of `CC(C)(C)NC(=O)C(Cc1ccccc1)NS(=O)(=O)c1cccc2nsnc12` (stereo not given), the inhibition of aggregation is reported as -37.6% (inactive) and the nuclei count is reported as 113%. For `COc1ccc(N2C(=O)c3cccc4cccc(c34)C2=O)nn1`, the nuclei count was 105% and the inhibition of aggregation was 4.9% (inactive). With `O=C(CSc1ccccc1C(=O)NCCCN1CCCC1=O)NCc1ccco1` the nuclei count was 98.6% and the inhibition of aggregation was -6.6% (inactive). With `Cc1ccc(OCC(O)Cn2c(NCCc3ccccc3)nc3c2c(=O)[nH]c(=O)n3C)cc1` (stereo not given) the inhibition of aggregation was -12.3% (inactive) and the nuclei count was 107%. With `CC1CCCC(C)N1CCNC(=O)C1CCN(S(=O)(=O)N2CCCCC2)CC1` (stereo not given) the nuclei count was 104% and the inhibition of aggregation was 17.2% (inactive). With `Cc1nc2ncnn2c(N2CCC(C(=O)NCC3CCCO3)CC2)c1Cc1ccccc1` (stereo not given) the nuclei count was 97% and the inhibition of aggregation was -26.5% (inactive). In the case of `COc1ccc(NC(=O)Nc2ccc(N3CCCC3=O)cc2)cc1OC`, the inhibition of aggregation is reported as -6.3% (inactive) and the nuclei count is reported as 102%. In the case of `CC(NC(=O)NC12CC3CC(CC(C3)C1)C2)C1CCCO1` (stereo not given), the nuclei count is reported as 80.4% and the inhibition of aggregation is reported as 0.8% (inactive). For `COc1ccc(N2CCN(C(=O)CSc3ccccc3)CC2)cc1`, the inhibition of aggregation was 1.5% (inactive) and the nuclei count was 105%. For `COC(=O)c1cccc(NC(=O)CN2CCN(Cc3ccccc3)CC2)c1`, the nuclei count was 124% and the inhibition of aggregation was -15.3% (inactive). With `O=C(Nc1ccc(-c2nc3ncccc3o2)cc1)c1ccc(Br)o1` the nuclei count was 89.7% and the inhibition of aggregation was -3.8% (inactive). With `COc1ccc(S(=O)(=O)Nc2ccc(Cl)cn2)c(C)c1C` the inhibition of aggregation was -3.5% (inactive) and the nuclei count was 62%. With `COc1cccc(NC(=O)N2CCCC2C(=O)Nc2ccc3c(c2)OCO3)c1` (stereo not given) the inhibition of aggregation was -11.8% (inactive) and the nuclei count was 57.5%. For `O=C(CSc1nc2ccccc2c(=O)n1Cc1ccco1)NCc1ccccc1`, the nuclei count was 87.8% and the inhibition of aggregation was 1.9% (inactive). With `O=C(NC1CCCC1)C(NS(=O)(=O)c1cccc2nsnc12)c1ccccc1` (stereo not given) the inhibition of aggregation was 2.5% (inactive) and the nuclei count was 103%. For `CCOC(=O)c1sc(NC(=O)CSc2ncn(-c3ccccc3)n2)nc1C`, the inhibition of aggregation was 14.5% (inactive) and the nuclei count was 102%. For `COC(=O)Nc1ccc(S(=O)(=O)N2CCCCCC2)cc1`, the inhibition of aggregation was 1.8% (inactive) and the nuclei count was 100%. With `Cc1cc(C)n2nc(SCC(=O)N(C)Cc3ccccc3)nc2n1` the inhibition of aggregation was -27.8% (inactive) and the nuclei count was 116%. With `O=C(CSc1nnc(Cc2ccccc2)n1-c1cccc(Cl)c1)N1CCOCC1` the inhibition of aggregation was -18.8% (inactive) and the nuclei count was 85.8%.

Test: endothelial E-selectin expression blockers – imaging, HUVEC, immunofluorescence, MLSMR starter and 10KST1 sets, primary screen (AID 487);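 as to inhibition: signal is fraction of cell area covered by stained E-selectin grains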;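 as to nuclei count: 100% = median nuclei count of all wells on the same plate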
Settings: HUVEC TNFalpha-induced E-selectin immunofluorescence imaging, at 2 µM; inhibition: stronger effect = higher value; nuclei count: measured here: cell number, toxicity
With `COc1ccc(OC)c(NC(=O)CSc2nnc(-c3ccco3)n2-c2ccccc2)c1` the inhibition was -59.6% (inactive) and the nuclei count was 98.9%. For `C#CCSc1nc(-c2cccs2)ccc1C#N`, the nuclei count was 112% and the inhibition was -85.2% (inactive). In the case of `O=C1c2oc3ccccc3c(=O)c2C(c2cccnc2)N1Cc1ccco1` (stereo not given), the nuclei count is reported as 111% and the inhibition is reported as -107% (inactive). With `Cc1ccc(C(=O)Nc2c(C(=O)N3CCOCC3)cnn2-c2ccccc2)cc1` the inhibition was -6.5% (inactive) and the nuclei count was 105%. In the case of `C#CCOC(=O)C1C2C=CC(C2)C1C(=O)O` (stereo not given), the inhibition is reported as -317% (inactive) and the nuclei count is reported as 115%. For `O=C(NC1CCCCCCC1)C1CCN(c2nc3ccccc3o2)CC1`, the nuclei count was 116% and the inhibition was -34.9% (inactive). In the case of `COC(=O)c1[nH]c2ccc(C)cc2c1NC(=O)CN1CCC(C)CC1`, the nuclei count is reported as 120% and the inhibition is reported as -18.4% (inactive). For `Cc1cc(C)nc(SCc2nnc(SCC(=O)Nc3ncc(C)s3)n2Cc2ccco2)n1`, the nuclei count was 103% and the inhibition was -23.5% (inactive). In the case of `O=C(c1ccc(S(=O)(=O)N2CCC(c3nc4ccccc4s3)CC2)cc1)N1CCOCC1`, the inhibition is reported as -80.2% (inactive) and the nuclei count is reported as 116%. With `CCCCCc1nnc(NC(=O)Cc2cccs2)s1` the nuclei count was 95.6% and the inhibition was -23.7% (inactive). For `COc1ccc(N=C2C(=O)Nc3ccccc32)cc1`, the inhibition was -96.7% (inactive) and the nuclei count was 138%. With `O=C(O)CCc1ccc(-c2ccc(F)cc2)n1CCC(=O)O` the nuclei count was 120% and the inhibition was -140% (inactive). In the case of `COC(=O)c1ccccc1NC(=O)c1cnc2sccn2c1=O`, the nuclei count is reported as 98% and the inhibition is reported as 14.9% (inactive). In the case of `COc1ccc(Cl)c(NC(=O)NCCN2CCN(c3ccccc3)CC2)c1`, the inhibition is reported as -12.8% (inactive) and the nuclei count is reported as 119%. With `COc1cccc(NC(=O)N(CCCN2CCOCC2)C(C)c2cc3cccc(OC)c3o2)c1` (stereo not given) the inhibition was -93.2% (inactive) and the nuclei count was 132%. In the case of `CC(C)(C)NC(=O)CN(Cc1cccs1)C(=O)c1csnn1`, the nuclei count is reported as 89.9% and the inhibition is reported as 20.6% (inactive). For `O=C(CSc1nnc(-c2ccccn2)n1Cc1ccccc1)N1CCCC1`, the nuclei count was 97.4% and the inhibition was 19.6% (inactive). In the case of `Cc1[nH]nc(-c2ccc(O)c(C)c2O)c1-c1cnn(-c2ccccc2)c1`, the inhibition is reported as 45.5% (inactive) and the nuclei count is reported as 97.8%. With `O=C(CN1CCSCC1)N1CCc2[nH]c3ccc(Br)cc3c2C1` the inhibition was 28.3% (inactive) and the nuclei count was 102%. In the case of `COc1ccccc1C1N(c2ccc(F)cc2)C(=O)C2CCCN21` (stereo not given), the nuclei count is reported as 91.4% and the inhibition is reported as 27.9% (inactive). For `Cc1cc(N2C(=O)CC(N3CCN(c4ccc(C(=O)c5cccs5)cc4)CC3)C2=O)no1` (stereo not given), the inhibition was -31.2% (inactive) and the nuclei count was 93.1%. With `CC(C)(C)NC(=O)C(Cc1ccccc1)NS(=O)(=O)c1cccc2nsnc12` (stereo not given) the inhibition was -49.9% (inactive) and the nuclei count was 112%. For `COc1ccc(N2C(=O)c3cccc4cccc(c34)C2=O)nn1`, the inhibition was -81.4% (inactive) and the nuclei count was 114%. In the case of `O=C(CSc1ccccc1C(=O)NCCCN1CCCC1=O)NCc1ccco1`, the nuclei count is reported as 118% and the inhibition is reported as -81.8% (inactive). With `Cc1ccc(OCC(O)Cn2c(NCCc3ccccc3)nc3c2c(=O)[nH]c(=O)n3C)cc1` (stereo not given) the inhibition was -5.4% (inactive) and the nuclei count was 113%. In the case of `CC1CCCC(C)N1CCNC(=O)C1CCN(S(=O)(=O)N2CCCCC2)CC1` (stereo not given), the inhibition is reported as -93.7% (inactive) and the nuclei count is reported as 115%. In the case of `Cc1nc2ncnn2c(N2CCC(C(=O)NCC3CCCO3)CC2)c1Cc1ccccc1` (stereo not given), the nuclei count is reported as 112% and the inhibition is reported as -143% (inactive). For `COc1ccc(NC(=O)Nc2ccc(N3CCCC3=O)cc2)cc1OC`, the nuclei count was 120% and the inhibition was -4.9% (inactive). In the case of `CC(NC(=O)NC12CC3CC(CC(C3)C1)C2)C1CCCO1` (stereo not given), the inhibition is reported as 1.7% (inactive) and the nuclei count is reported as 87.1%. With `COc1ccc(N2CCN(C(=O)CSc3ccccc3)CC2)cc1` the nuclei count was 108% and the inhibition was -18.6% (inactive). In the case of `COC(=O)c1cccc(NC(=O)CN2CCN(Cc3ccccc3)CC2)c1`, the nuclei count is reported as 121% and the inhibition is reported as -28.9% (inactive). With `O=C(Nc1ccc(-c2nc3ncccc3o2)cc1)c1ccc(Br)o1` the inhibition was 8.6% (inactive) and the nuclei count was 100%. For `COc1ccc(S(=O)(=O)Nc2ccc(Cl)cn2)c(C)c1C`, the nuclei count was 98.5% and the inhibition was -46.8% (inactive). For `COc1cccc(NC(=O)N2CCCC2C(=O)Nc2ccc3c(c2)OCO3)c1` (stereo not given), the inhibition was -117% (inactive) and the nuclei count was 106%. In the case of `O=C(CSc1nc2ccccc2c(=O)n1Cc1ccco1)NCc1ccccc1`, the nuclei count is reported as 103% and the inhibition is reported as -6.6% (inactive). For `O=C(NC1CCCC1)C(NS(=O)(=O)c1cccc2nsnc12)c1ccccc1` (stereo not given), the inhibition was -22.2% (inactive) and the nuclei count was 109%. For `CCOC(=O)c1sc(NC(=O)CSc2ncn(-c3ccccc3)n2)nc1C`, the inhibition was -8% (inactive) and the nuclei count was 69.6%. In the case of `COC(=O)Nc1ccc(S(=O)(=O)N2CCCCCC2)cc1`, the nuclei count is reported as 127% and the inhibition is reported as -61.6% (inactive). In the case of `Cc1cc(C)n2nc(SCC(=O)N(C)Cc3ccccc3)nc2n1`, the inhibition is reported as -18.9% (inactive) and the nuclei count is reported as 115%. For `O=C(CSc1nnc(Cc2ccccc2)n1-c1cccc(Cl)c1)N1CCOCC1`, the nuclei count was 119% and the inhibition was -207% (inactive).
